Among all 320,000 compounds or so, about 2,100 (0.66%) were called active. Inconclusive results (about 53%) are left out. Calls come from the whole dose curve; as a rule, active = well fitted inhibition curve with a large enough effect in the signal ratio, with a control signal flat (not every such curve was filed as active); inconclusive = small, poorly fitted or top-dose-only effect, or effect the other way, or a change in a side signal; inactive = flat fitted curve, though single readings scatter; the % refers to the signal ratio. For the sample, actives were picked, then their nearest neighbours and some compounds at random.
Potency is the fitted concentration of half-maximal effect.

This experiment is described as follows: qHTS Assay for Lipid Storage Modulators in Drosophila S3 Cells.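 For cell number change: cells counted by Cell Tracker Red CMTPX staining in the red channel.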 For lipid storage change, negative = inhibition: % is set by controls: 0 for no effect and ±100 for the full control effect. To be noted: BODIPY lipid droplet fluorescence, 18-24 h, cells fed with added oleic acid; cell number change: measured here: cell count max response; series mostly up to 46.1 µM; lipid storage change, negative = inhibition: at the top concentration. The essentials: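 Drosophila S3 cells got compounds at several concentrations plus oleic acid (400 uM solution). Laser-scanning cytometry with 488 nm excitation read lipid droplets at 500-530 nm and cells at 575-640 nm. Percent activity was relative to 20 uM Triacsin C.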
On the technique in general: Quantitative high-throughput screening tests each substance at several concentrations.
In the case of `Cc1cc(C)nc(NC(=O)/C=C/c2cccs2)c1`, the “lipid storage change, negative = inhibition” value was 20.5% (inactive) and the cell number change came to -8.29%. Regarding `CCOC(=O)c1cnc2c(OC)cccc2c1Oc1ccccc1`, the “lipid storage change, negative = inhibition” value was -5.84% (inactive) and the cell number change was determined as 0.518%. Regarding `CN(C(=O)CSc1nc2ccccc2[nH]1)C1CCS(=O)(=O)C1` (stereo not drawn), the compound was called inactive and the cell number change was found to be -2.26%. Regarding `COc1cccc(/C=C2\SC(=S)N(CCCC(=O)N3CCCC3)C2=O)c1`, the “lipid storage change, negative = inhibition” value was -27.9% (inactive) and the cell number change is 19.2%. Consider `COc1ccc(CNC(=O)CN(C)S(=O)(=O)c2ccc(Cl)cc2)cc1`, for which the “lipid storage change, negative = inhibition” value was -32.9% (inactive) and the cell number change was -9.55%. In the same order, the values of `COC(=O)N1[C@H](Cc2ccccc2)C=C[C@]1(C)C(=O)O` are -10.2% (inactive) and -7.24%. In the case of `CC1CN(C(=O)c2cccc(S(=O)(=O)N3CCN(c4ccccc4)CC3)c2)CC(C)O1` (stereo not drawn), the “lipid storage change, negative = inhibition” value was 13.5% (inactive) and the cell number change came out at 2.24%.

`Cc1cc(C)c(S(=O)(=O)Nc2ccccc2C(=O)N2CCOCC2)c(C)c1`: the Potency is 25.9 µM (active) and the cell number change is -34.8%.

Regarding `O=C(NC1CCCCC1)c1ccc2c(c1)OCO2`, the “lipid storage change, negative = inhibition” value was 3.69% (inactive) and the cell number change was 1.32%.

For the compound `COC(=O)c1cccc(-c2ccc(/C=N/N3C(=O)C4C5C=CC(C6CC56)C4C3=O)o2)c1` (stereo not drawn), the “lipid storage change, negative = inhibition” value was -10.1% (inactive) and the cell number change was -7.37%.

As to `O=C1CCCC(=O)N1c1ccc(N2CCN(c3ccccc3)CC2)c([N+](=O)[O-])c1`, the “lipid storage change, negative = inhibition” value was 6.96% (inactive) and the cell number change is -1.18%. In the case of `CCOc1cc(/C=C/c2cccc[n+]2C)ccc1OCC(=O)Nc1ccc(C)cc1`, the call was inactive and the cell number change is 2.56%. For the compound `CCc1ccc(C(=O)C(C)OC(=O)Cc2n[nH]c(=O)c3ccccc23)cc1` (stereo not drawn), the Potency is 13 µM (active) and the cell number change was -26.4%. In the case of `Cc1ccc(N2C(=O)C3C(C2=O)N2CCCN2C3c2ccccc2)cc1C` (stereo not drawn), the “lipid storage change, negative = inhibition” value is -5.4% (inactive) and the cell number change worked out at 7.85%. `CCCCNC(=O)/C(C#N)=C/c1ccc(C(=O)OC)cc1`: the “lipid storage change, negative = inhibition” value was -11.1% (inactive) and the cell number change is -26.3%. Take `Cc1ccc(-c2ccccc2NC(=O)CS(=O)CC(=O)Nc2ccc(C)c(Cl)c2)o1` (stereo not drawn): the Potency was 23.1 µM (active) and the cell number change was -13%. With `Cc1onc(-c2ccccc2Cl)c1C(=O)Oc1cc(N)n(S(=O)(=O)c2ccc(F)cc2)n1`, the “lipid storage change, negative = inhibition” value is -2.64% (inactive) and the cell number change came to -4.68%. For `O=C(CSc1nnc(-c2ccccc2Cl)o1)N1CCCCC1`, the outcome was inactive.

For the compound `COc1ccc(Cc2nc3ccccc3[nH]c2=O)cc1`, the Potency was 3.26 µM (active). For `COc1ccc(NC(=O)/C=C/c2ccc(Br)o2)cn1`, the “lipid storage change, negative = inhibition” value is 0.369% (inactive) and the cell number change is 2.5%. The like results for `Cc1nnc(NC(=O)Cn2nc(C)c3ccccc3c2=O)s1` were, in that order, 3.77% (inactive) and 9.11%. In the same order, the values of `CC1=C(C(=O)Nc2ccccc2)C(c2cccs2)NC(=O)N1` (stereo not drawn) are 5.69% (inactive) and -4.1%. In the same order, the values of `CCOc1nc(SC(C(C)=O)C(=O)Nc2ccccc2)nc(N(C)C)n1` (stereo not drawn) are 3.93% (inactive) and -9.19%. For the compound `Cc1cc(=O)oc2c3c(cc(OCC(=O)N4CCC(C(=O)O)CC4)c12)OC(C)(C)CC3`, the “lipid storage change, negative = inhibition” value is -0.64% (inactive) and the cell number change is 22.1%. As for `CCOc1ccc(C(=O)Nc2ccccc2-c2ccccc2)cc1Cl`, the “lipid storage change, negative = inhibition” value is 16.7% (inactive) and the cell number change came out at -2.51%.

In the case of `COc1ccc(OC)c(N(CC(=O)NCCSCc2ccco2)S(=O)(=O)c2ccc(OC)c(OC)c2)c1`, the “lipid storage change, negative = inhibition” value was -30% (inactive) and the cell number change was -16.6%. Regarding `Cc1cc(C)c(OCC(=O)Nc2ccc(S(=O)(=O)N3CCOCC3)cc2)c(C)c1`, the Potency was 2.31 µM (active) and the cell number change was 10.8%. Regarding `COc1ccc(-c2ccc(SCC(=O)N3c4ccccc4CC3C)nn2)cc1OC` (stereo not drawn), the result was inactive. Regarding `O=C(O)CCC(=O)Nc1ccc(/C=C/C(=O)C2CC2)cc1`, the “lipid storage change, negative = inhibition” value was 4.47% (inactive) and the cell number change was 0.554%. For `CCn1c(=O)c2cc(C(=O)N(C)CC(OC)OC)sc2c2ccccc21`, the “lipid storage change, negative = inhibition” value is 2.97% (inactive) and the cell number change is 7.22%. For the compound `Cc1ccc(C(C)C)c(OCCCN2CCc3ccccc3C2)c1`, the Potency is 14.6 µM (active) and the cell number change turned out to be -26.9%. `Cc1cccc(N2CCN(C(=O)CCCCCn3c(=S)[nH]c4ccc(N5CCOCC5)cc4c3=O)CC2)c1C`: the Potency is 20.6 µM (active) and the cell number change is 1.42%. Turning to `CN1C(=O)c2cccc(NC(=O)CCc3ccccc3)c2C1=O`, the “lipid storage change, negative = inhibition” value is -11.3% (inactive) and the cell number change was -9.83%. The like results for `CC(C)CSc1nc2c(c(=O)[nH]c(=O)n2C)n1CCc1ccccc1` were, in that order, 12.1% (inactive) and 0.065%. Take `O=C1c2ccccc2C(=O)N1c1cccnc1`: the Potency was 25.9 µM (active) and the cell number change was -5.37%. Take `CCOC(=O)C1CCN(C(=O)CSc2c3c(nc4ccccc24)CCC3)CC1`: the “lipid storage change, negative = inhibition” value was 1.28% (inactive) and the cell number change is 8.19%. As to `CCOc1ccc(-n2c(N)c(C(=O)NCc3ccco3)sc2=S)cc1`, the “lipid storage change, negative = inhibition” value is -2.67% (inactive) and the cell number change was 1.94%.

Take `Cc1ccc(C(=O)N2C3=C(CCCC3)C(=O)NC23CCCCC3)cc1`: the “lipid storage change, negative = inhibition” value was -6.74% (inactive) and the cell number change is 3.44%. Consider `O=C(/C=C/c1ccccc1)NC(NC(=S)Nc1cc(Cl)ccc1Cl)C(Cl)(Cl)Cl` (stereo not drawn), for which the Potency was 16.4 µM (active) and the cell number change amounted to -23.7%.

Take `Cn1cc(CN2CCC(CO)CC2)c(-c2ccc(Oc3ccccc3)cc2)n1`: the “lipid storage change, negative = inhibition” value is 15.5% (inactive) and the cell number change was -5.37%. Turning to `NC(=O)CCCc1nc(-c2ccccc2Cl)no1`, the result was inactive and the cell number change is -20.4%.

For `N#C/C(=C\c1ccccc1)C(=O)NC1CC1`, the “lipid storage change, negative = inhibition” value is 20% (inactive). In the case of `CC(=O)c1ccccn1`, the “lipid storage change, negative = inhibition” value is 9.67% (inactive) and the cell number change is 12.7%. As for `CCOC(=O)COc1ccccc1C1Nc2ccccc2C(=O)N1c1cccc(Cl)c1` (stereo not drawn), the “lipid storage change, negative = inhibition” value was -10% (inactive) and the cell number change is 2.87%. Regarding `COc1ccc(N2C(=O)CSC2c2ccccc2)cc1` (stereo not drawn), the “lipid storage change, negative = inhibition” value is 3.7% (inactive) and the cell number change came to 14.6%.

Take `Cc1ccc(NC(=O)c2c(C)nn(-c3ccccc3)c2Cl)c(C)c1`: the “lipid storage change, negative = inhibition” value was 1.17% (inactive) and the cell number change was -13.2%.

The values are drawn from PubChem BioAssay AID2685 (National Center for Advancing Translational Sciences (NCATS), 2010).
